TDP1 cell noCPT – qHTS for Inhibitors of human tyrosyl-DNA phosphodiesterase 1 (TDP1): qHTS in cells in absence of CPT; DT40 Tdp1-/- hTDP1 cells, no CPT, ATP luminescence, 48 h; Potency, µM (titrated, usually from 46.2 µM), actives largely listed as inhibitors; 420,000 tested, 15% active; AID 686978, 2013; also: nearly all actives have a fitted effect of over 55% in size
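Cells were dispensed at 400 per well, compounds added by pin tool, plates incubated ≥48 hr at 37 °C, then CellTiter-Glo added for 30 min at room temperature before luminescence reading. Line: DT40 Tdp1-/- complemented with hTDP1; camptothecin omitted.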
HT1080NT lethal – kills 2HG-producing HT-1080-NT fibrosarcoma cells | HT-1080-NT fibrosarcoma viability, CellTiter-Glo ATP luminescence, 48 h | Potency, µM (top dose mostly 46.1 µM), usual class: cytotoxic | 360,000 tested, 1.6% active | AID 686970;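 also: NT is the 2HG producing partner of a matched IDH1 knockdown line; nearly all actives have a fitted effect of over 55% in size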
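Compounds were tested in concentration-response format on HT-1080-NT cells for 48 hours at 37 degrees C. Cell viability came from CellTiter-Glo luminescence; curves were classified by r2, response magnitude and activity.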
ALOX12 inh – ALOX12 (human) lipoxygenase inhibition; purified 12hLO, xylenol orange hydroperoxide absorbance; P18054; 580,000 tested, 1.1% active; Potency, µM (series often up to 108 µM), usual class: inhibitors
Target sequence (P18054 whole entry, looked up): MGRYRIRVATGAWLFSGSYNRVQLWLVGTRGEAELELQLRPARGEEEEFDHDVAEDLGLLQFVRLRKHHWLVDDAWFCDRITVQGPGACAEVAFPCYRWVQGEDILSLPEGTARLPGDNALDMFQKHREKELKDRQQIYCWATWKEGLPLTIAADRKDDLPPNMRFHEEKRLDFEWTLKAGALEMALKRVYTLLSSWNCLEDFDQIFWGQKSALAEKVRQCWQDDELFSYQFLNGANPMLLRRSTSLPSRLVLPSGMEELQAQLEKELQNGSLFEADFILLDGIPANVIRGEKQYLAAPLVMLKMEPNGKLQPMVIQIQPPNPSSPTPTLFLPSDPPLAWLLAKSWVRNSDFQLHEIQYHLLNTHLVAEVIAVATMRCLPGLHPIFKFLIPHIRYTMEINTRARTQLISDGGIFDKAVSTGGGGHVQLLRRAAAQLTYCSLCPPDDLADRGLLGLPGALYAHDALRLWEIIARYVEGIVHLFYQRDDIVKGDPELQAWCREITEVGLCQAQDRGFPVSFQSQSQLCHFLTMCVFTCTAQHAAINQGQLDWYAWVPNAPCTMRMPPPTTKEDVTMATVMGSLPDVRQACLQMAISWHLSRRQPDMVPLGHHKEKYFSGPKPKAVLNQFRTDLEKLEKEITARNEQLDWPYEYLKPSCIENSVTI
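Hydroperoxide product was detected by ferrous iron/xylenol orange as the 573 to 405 nm absorbance ratio. Arachidonic acid at 40 uM (final) was turned over for 30 min at room temperature by 150 nM human 12hLO, pH 7.0 Hepes buffer, after 15 min compound preincubation.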
HT1080 IDH1KD tx – toxicity to HT-1080 IDH1 knockdown cells (counter line). HT-1080 IDH1 knockdown viability, ATP luminescence, 48 h. Potency, µM (top dose mostly 46.1 µM), usual class: cytotoxic. 360,000 tested, 2% active
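Cytotoxicity counter-line: IDH1KD HT-1080, 48 h, CellTiter-Glo. Curves classed by r2, magnitude and activity.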
IL-1B inflam inh – inflammasome signaling inhibition, IL-1 beta readout. THP-1 LPS/ATP IL-1B secretion, AlphaLISA, 16 h; hits give low values. activity change, % at 57.5 µM. 360,000 tested, 4.7% active. AID 743279; in the data active = activity change below about -50%; inconclusive = mostly about -30% to -49%
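Secreted IL-1B measured by AlphaLISA bead assay after 16 h compound exposure of THP-1 cells; compounds (final up to 57.5 uM) added 1 h before LPS (250 ng/mL) and ATP (1.25 mM) stimulation; lower signal means less secretion.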
TDP1 cell CPT – DT40-hTDP1 cell growth loss with CPT; chicken DT40 Tdp1-/-;hTDP1 cells + 20 nM CPT, ATP luminescence, 48 h; Potency, µM (highest dose often 46.2 µM), hits mostly inhibitors; 420,000 tested, 12% active; also: nearly all actives have a fitted effect of over 55% in size
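Chicken DT40 Tdp1-/- cells stably complemented with human TDP1 were seeded at 400 cells/well in medium containing 20 nM camptothecin, exposed to pin-transferred compounds, and grown at 37 °C for at least 48 hr. Viability was read as ATP luminescence.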
Large screens that a line does not name were inactive. This excerpt belongs to a sample that is enriched for hits. Unless noted, calls follow the shape of the dose curve; as a rule, active = well fitted curve in the direction sought with a large enough effect; inconclusive = small, poorly fitted or top-dose-only effect, or another doubt; inactive = no such curve, though single readings can be large; an effect the other way counts as inactive or inconclusive.

CSc1ccc(NC(=O)N2CC=C(n3c(=O)[nH]c4ccccc43)CC2)cc1	TDP1 cell noCPT 8.2µM, HT1080 IDH1KD tx inconclusive, TDP1 cell CPT 8.2µM
Fc1ccccc1CNc1nc(NCC2CC2)nc2ccsc12	TDP1 cell noCPT 16.4µM, HT1080NT lethal 23.1µM, ALOX12 inh inconclusive, HT1080 IDH1KD tx 20.6µM, IL-1B inflam inh -76.0, TDP1 cell CPT 14.6µM
O=C(CCN1C(=O)C2C3C=CC(C3)C2C1=O)Nc1ccccn1 (configuration not stated)	none
COc1ccc(-c2nn(-c3ccccc3)cc2/C=C/C(=O)OCC(=O)Nc2ccccc2C#N)cc1	TDP1 cell noCPT 23µM, TDP1 cell CPT 7.3µM
CO[C@H]1[C@H](NC(=O)Cc2ccccc2C)c2ccccc2C12CCNCC2	none (no result: TDP1 cell noCPT, HT1080NT lethal, HT1080 IDH1KD tx, IL-1B inflam inh, TDP1 cell CPT)
COCc1nnc(NC(=O)c2ccc(S(=O)(=O)N(CC(C)C)CC(C)C)cc2)o1	TDP1 cell noCPT inconclusive, HT1080NT lethal inconclusive, HT1080 IDH1KD tx inconclusive, TDP1 cell CPT inconclusive
Clc1ccc(CNc2ccc(N3CCN(Cc4ccccc4)CC3)cc2)cc1	TDP1 cell noCPT inconclusive, HT1080 IDH1KD tx inconclusive, IL-1B inflam inh -58, TDP1 cell CPT inconclusive
Cc1ccc(Nc2nc(N)nc(CSc3ncccn3)n2)cc1	TDP1 cell CPT inconclusive
CCOC(=O)N1CCC2(CC1)C(C#N)=C(N)Oc1n[nH]c(C)c12	none
COc1cccc(-c2c(-c3cc(OC)cc(OC)c3)n(C)c3ccc(-c4cnc(OC)nc4)cc23)c1	TDP1 cell noCPT 15µM, TDP1 cell CPT inconclusive
O=C1CCCCCN1Sc1ccccc1	TDP1 cell noCPT 5.2µM, ALOX12 inh 16µM, IL-1B inflam inh -101, TDP1 cell CPT 5.8µM
CCOc1ccc(-c2nnc(SCC(=O)Nc3cccc(C#N)c3)o2)cc1	TDP1 cell noCPT inconclusive, TDP1 cell CPT inconclusive (no result: HT1080NT lethal, HT1080 IDH1KD tx, IL-1B inflam inh)
CC1=CC2=C(C=O)C(=O)C(C)(O)C(O)C2=CO1 (configuration not stated)	TDP1 cell noCPT inconclusive, HT1080NT lethal inconclusive, IL-1B inflam inh -62, TDP1 cell CPT inconclusive
COc1ccc(C(C[N+](=O)[O-])c2c(C)cc3ccccn23)cc1 (configuration not stated)	TDP1 cell noCPT 18µM, HT1080NT lethal inconclusive, ALOX12 inh inconclusive, HT1080 IDH1KD tx inconclusive, TDP1 cell CPT 10µM
COc1ccc(-c2nocc2CCC(=O)O)cc1	none (no result: TDP1 cell noCPT, HT1080NT lethal, HT1080 IDH1KD tx, IL-1B inflam inh, TDP1 cell CPT)
COc1cccc(O)c1CN1CCC(C(=O)Nc2ccc(-c3cccc(C)c3)cc2)CC1	TDP1 cell noCPT 16µM, HT1080NT lethal 23µM, ALOX12 inh inconclusive, HT1080 IDH1KD tx 18µM, IL-1B inflam inh -95, TDP1 cell CPT inconclusive
CCOC(=O)c1cc(-c2ccccc2)sc1NC(=O)CCN1CCOCC1	none (no result: TDP1 cell noCPT, HT1080NT lethal, HT1080 IDH1KD tx, IL-1B inflam inh, TDP1 cell CPT)
COCc1nnc(NC(=O)c2ccc(S(=O)(=O)N(C)c3ccccc3)cc2)o1	TDP1 cell noCPT inconclusive, TDP1 cell CPT 16µM
Cc1ccc2nc(-c3ccccc3)cc(C(=O)N(C)CC(=O)Nc3ccccc3Br)c2c1	TDP1 cell noCPT 26µM, HT1080NT lethal inconclusive, HT1080 IDH1KD tx inconclusive, IL-1B inflam inh inconclusive, TDP1 cell CPT inconclusive
CCOc1ccc(CCNC(=O)C2CCCN(c3nnc(C)c4c(C)n(-c5ccccc5)nc34)C2)cc1 (configuration not stated)	TDP1 cell noCPT inconclusive, TDP1 cell CPT 21µM (no result: HT1080NT lethal, HT1080 IDH1KD tx, IL-1B inflam inh)
COc1ccc2c(C)c(-c3ccccc3)c(=O)oc2c1	none (no result: TDP1 cell noCPT, HT1080NT lethal, HT1080 IDH1KD tx, IL-1B inflam inh, TDP1 cell CPT)
CCN(CC(=O)Nc1cccc(OC)c1)CC(=O)Nc1ccccc1C	none
CCc1cc2c(=O)c(-c3nc4ccccc4n3C)c(C)oc2cc1OC(C)=O	TDP1 cell noCPT inconclusive, TDP1 cell CPT inconclusive
COc1ccc(NC(C)=O)cc1NC(=O)C1CC(=O)N(c2n[nH]c3ccccc23)C1 (configuration not stated)	none (no result: TDP1 cell noCPT, HT1080NT lethal, HT1080 IDH1KD tx, IL-1B inflam inh, TDP1 cell CPT)
COc1ccc(CC(=O)Nc2cccc(S(=O)(=O)N3CCOCC3)c2)cc1OC	TDP1 cell noCPT inconclusive, TDP1 cell CPT inconclusive
Cc1sc2ccn(Cc3ccc(F)cc3)c(=O)c2c1C(=O)NCc1ccccn1	none (no result: TDP1 cell noCPT, HT1080NT lethal, HT1080 IDH1KD tx, IL-1B inflam inh, TDP1 cell CPT)
O=S(=O)(c1ccccc1F)N1CCN(Cc2cccc3cccnc23)CC1	none (no result: TDP1 cell noCPT, HT1080NT lethal, HT1080 IDH1KD tx, IL-1B inflam inh, TDP1 cell CPT)
CCc1nc2ccccc2n1CC(O)COCC1CC=CCC1 (configuration not stated)	TDP1 cell noCPT inconclusive, TDP1 cell CPT inconclusive
Cc1cc(NC(=O)CCSc2ccccc2)ccc1Br	IL-1B inflam inh -66.8
COc1cccc(-c2nc(N(C)C)c3ccccc3n2)c1	TDP1 cell noCPT inconclusive, ALOX12 inh inconclusive (no result: HT1080NT lethal, HT1080 IDH1KD tx, IL-1B inflam inh)
COc1ccccc1NS(=O)(=O)c1cccc(C(=O)N/N=C/c2ccc([N+](=O)[O-])o2)c1	TDP1 cell noCPT 2.9µM, HT1080NT lethal inconclusive, HT1080 IDH1KD tx inconclusive, IL-1B inflam inh -92, TDP1 cell CPT 3.7µM
Cc1cc(C([O-])=C(C(=S)Nc2ccc(F)cc2)[n+]2ccccc2)c(C)n1-c1ccc(F)cc1	TDP1 cell noCPT 21µM, ALOX12 inh inconclusive, TDP1 cell CPT 26µM
COc1cccc(-c2cc3nc(NCc4ccccc4F)n(C)c(=O)c3s2)c1	TDP1 cell noCPT 16µM, ALOX12 inh inconclusive, TDP1 cell CPT 23µM
Cc1nn2c(c1-c1ccccc1-c1ccccc1)N(Cc1ccccc1)CCC2	none (no result: TDP1 cell noCPT, HT1080NT lethal, HT1080 IDH1KD tx, IL-1B inflam inh, TDP1 cell CPT)

Screens: PubChem BioAssay, National Center for Advancing Translational Sciences (NCATS)
